# Test results taken from PubChem BioAssay AID488969 (Vanderbilt High Throughput Screening Facility, 2010).
# In all, about 110,000 compounds were measured (“z-score”: median about -0.1, highest 2% from about 2 on). What follows is part of a selection rich in the highest values, with near analogues and random picks from the rest. Active and inactive are the calls of the source.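 The calls were made as follows: active = z-score in the third read window above 3 or below -3; inactive = the rest.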
# Biological target: Metabotropic glutamate receptor 8 (Rattus norvegicus) (UniProt P70579)
# Experiment: mGluR8 Gi/Go-coupled signaling modulation – cell-based, rat, thallium flux, HTS, primary screen (AID 488969)
# Conditions: HEK293 rat mGluR8, GIRK (G protein-gated inwardly rectifying potassium channel) thallium flux, FluoZin2; at 10 µM; stronger effect = higher value; submaximal glutamate (EC20) added with thallium
# Sequence of Metabotropic glutamate receptor 8 (Rattus norvegicus) (P70579 whole entry, looked up): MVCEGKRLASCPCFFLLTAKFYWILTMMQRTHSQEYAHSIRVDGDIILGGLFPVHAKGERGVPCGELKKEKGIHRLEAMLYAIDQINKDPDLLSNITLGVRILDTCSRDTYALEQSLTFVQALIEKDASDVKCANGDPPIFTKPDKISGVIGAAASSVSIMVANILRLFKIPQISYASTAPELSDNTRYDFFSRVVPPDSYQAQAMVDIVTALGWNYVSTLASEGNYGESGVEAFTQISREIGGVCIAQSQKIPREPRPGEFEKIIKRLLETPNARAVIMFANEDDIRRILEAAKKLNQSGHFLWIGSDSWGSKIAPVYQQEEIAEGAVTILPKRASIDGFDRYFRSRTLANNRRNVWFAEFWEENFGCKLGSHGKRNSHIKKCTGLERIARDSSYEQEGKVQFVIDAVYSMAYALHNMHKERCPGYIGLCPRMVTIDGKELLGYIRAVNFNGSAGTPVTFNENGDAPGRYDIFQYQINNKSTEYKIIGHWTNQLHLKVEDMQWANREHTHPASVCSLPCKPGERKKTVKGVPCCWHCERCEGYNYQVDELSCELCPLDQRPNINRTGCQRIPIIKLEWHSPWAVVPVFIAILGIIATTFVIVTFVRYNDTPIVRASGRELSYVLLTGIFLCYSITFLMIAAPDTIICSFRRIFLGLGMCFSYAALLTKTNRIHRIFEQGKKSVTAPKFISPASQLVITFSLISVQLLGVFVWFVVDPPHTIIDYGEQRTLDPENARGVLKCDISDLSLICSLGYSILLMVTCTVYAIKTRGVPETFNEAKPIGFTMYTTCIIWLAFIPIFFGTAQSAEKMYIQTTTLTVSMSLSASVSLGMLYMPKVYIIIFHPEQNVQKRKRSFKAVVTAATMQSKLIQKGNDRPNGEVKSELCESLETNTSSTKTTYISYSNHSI
row,Compound,z-score
1,O=C(c1ccc(Cn2c(=O)[nH]c3ccccc3c2=O)cc1)N1CCN(c2ccc(Cl)cc2)CC1,-0.127
2,COCCn1c(C)cc(C(=O)COC(=O)c2ccc(NC(=O)CC#N)cc2)c1C,-0.449
3,O=C(NCC1CCCO1)c1sc2ccccc2c1Cl (stereo not given),-0.467
4,O=C1CCCN1c1ccc(S(=O)(=O)NCCc2ccc(Cl)cc2)cc1,0.203
5,CCn1c(SCC(=O)c2ccc(NC(C)=O)c(OC)c2)nnc1-c1ccc(NS(C)(=O)=O)cc1,-0.0548
6,Cc1ccc(C)c(N2CCN(C(=O)c3csc(C)c3C)CC2)c1,0.0161
7,O=C(NCc1ccccc1)c1ccc2c(=O)n(CCCN3CCCC3=O)c(=S)[nH]c2c1,4.92 (active)
8,COC(=O)c1ccc(C(=O)OC)c(NC(=O)COC(=O)CC2CC3CCC2C3)c1 (stereo not given),-0.338
9,Cc1cccc(N/N=C(\C(N)=O)C2=NC(C)(C)Cc3ccccc32)c1,-0.302
10,COc1ccccc1/C=C/C=N/N1CCN(Cc2cccc3ccccc23)CC1,-0.494
11,CN(Cc1ccccc1)C(=O)CN(C1CCCCC1)S(C)(=O)=O,0.423
12,O=C1/C(=C/c2cccnc2)Oc2cc(OS(=O)(=O)c3ccc(Cl)cc3)ccc21,0.0689
13,Cc1cc(OCC(=O)O)c2ccccc2n1,-0.146
14,Nc1ccc(C(=O)OCC(=O)NC2CCCc3ccccc32)cc1[N+](=O)[O-] (stereo not given),-0.347
15,S=C(NCCSCc1ccc(Cl)cc1Cl)Nc1ccccc1,-0.181
16,CN(C)c1nc(Oc2ccc(N)cc2)nc(N(C)C)n1,0.322
17,O=C(CCn1c(=S)[nH]c2ccccc2c1=O)N1CCOCC1,0.695
18,Cc1c(NC(=O)C(=O)/C=C(/O)c2ccccc2)c(=O)n(-c2ccccc2)n1C,-0.309
19,CCCNCC1C(Oc2ccc(Cl)cc2)C(=O)N1c1ccccc1C (stereo not given),1.55
20,COc1ccc(Cl)cc1C(=O)NNC(=S)NC(=O)c1cc(-c2ccccc2)nc2ccccc12,1.06
21,Cc1ccc(-n2c(=S)[nH]c3sc4c(c3c2=O)CCc2ccccc2-4)cc1,2.33
22,COc1cccc(-c2nnc(NC(=O)C3CCCCC3)o2)c1,-0.375
23,COc1c2occc2cc2ccc(=O)oc12,-0.548

row,Compound,z-score
1,CCOC(=O)N1CCC(N(C(=O)Nc2ccc(Cl)c(Cl)c2)C(C)CC)CC1 (stereo not given),-0.099
2,O=C(O)CCC(=O)N1N=C(c2c(-c3ccccc3)c3cc(Cl)ccc3[nH]c2=O)CC1c1ccco1 (stereo not given),-0.219
3,COc1cc(Cl)cc2c1Sc1ccccc1/C2=C/CCN(C)C,3.63 (active)
4,COc1ccc(OCc2ccc(C(=O)NN)cc2)cc1,0.222
5,COCC(=O)Nc1sc2c(c1C(=O)OC)CCC(C)C2 (stereo not given),-0.444
6,CC1CCCC(C)N1C(=O)CSc1nnc(COc2ccccc2)n1-c1ccccc1 (stereo not given),-0.853
7,OC1CCN(c2c3c(nc4cc(-c5ccc(Cl)cc5)nn24)CCC3)CC1,-0.738
8,O=C(CC1Nc2ccccc2NC1=O)NCCc1ccccc1 (stereo not given),-0.0324
9,CCOC(=O)C1CCCN(C(=O)CN2C(=O)COc3ccc(C(C)(C)C)cc32)C1 (stereo not given),-1.06
10,CCOc1ccc(Nc2oc(-c3ccccc3Cl)nc2C#N)cc1,-0.217
11,Cn1c(SCc2cc(=O)[nH]c3ccccc23)nnc1-c1ccco1,-0.244
12,CC1CCc2c(sc(NC(=O)CN3CCN(C(=O)c4ccco4)CC3)c2C#N)C1 (stereo not given),0.101
13,CCCn1c(=N)n(CC(=O)c2ccco2)c2ccccc21,-0.051
14,Cc1nc2oc3ccccc3c(=O)c2c(=O)n1Cc1ccccc1,1.14
15,CCOC(=O)c1cc(-c2ccccc2)sc1NC(=O)C(C)OC(=O)c1cccnc1OCC (stereo not given),0.0703
16,O=C(Cc1ccccc1)Nc1nnc(-c2cccs2)s1,0.154
17,Cc1cc(OCc2nc(-c3cccs3)no2)cc(C)c1Cl,0.00195
18,Cc1ccc2c(Cl)cc(Cl)c(OCC(=O)NCc3ccco3)c2n1,3.48 (active)
19,COc1ccc(NC(=S)Nc2cccc3cnccc23)cc1,-0.198
20,O=C(CCc1ccc(S(=O)(=O)NC2CCCCC2)cc1)N(Cc1ccccc1)Cc1ccccc1,-0.22
21,CC(C)CC(=O)NC(=S)Nc1nc(-c2ccccc2)cs1,0.855
22,CCc1ccc2c(c1)C1(C(=O)N2)N2CCCC2C(C(=O)c2ccc3ccccc3c2)C12C(=O)Nc1ccccc12 (stereo not given),-0.276
23,COc1cc(NC(=O)CS(=O)(=O)c2ccc(C)cc2)cc(OC)c1OC,3.72 (active)

row,Compound,z-score
1,Cc1cccc(-c2cc3nc4c(c(N5CCC6(CC5)OCCO6)n3n2)CCCC4)c1,0.391
2,Cc1ccc(NC(=S)NNC(=O)c2ccccc2OC(F)F)cc1,0.966
3,CCCCc1ccc(Nc2ncnc3nc[nH]c23)cc1,2.82
4,CCc1nnc(NC(=O)CSc2nc(-c3ccc(F)cc3)cc(-c3ccccc3)c2C#N)s1,2.35
5,Clc1ccc(C(c2nnnn2C2CCCC2)N2CCSCC2)cc1 (stereo not given),-0.998
6,Cc1ccc(-c2cnc(SCC(=O)N3CCCc4ccccc43)n2C)cc1,-0.31
7,CCC(C)n1c(-c2ccco2)nc2nc3ccccc3nc21 (stereo not given),-1.06
8,CC(C)(C)C1CCc2c(C(=O)NNC(=O)/C=C/C(=O)O)csc2C1 (stereo not given),-0.42
9,CN(Cc1ccccc1F)c1nc(-c2cccs2)nc2ccccc12,0.11
10,CCCc1cc(=O)[nH]c(/N=C(/NC(=O)c2ccccc2)Nc2ccc3c(c2)OCCO3)n1,-0.0513
11,COc1ccc(-c2c3c([nH]c(=S)c2C#N)CCC3)cc1,2.17
12,CC1SC(c2ccccc2Cl)NC1=O (stereo not given),-0.0543
13,Cc1nn(C)c(C)c1CN(C)C(=O)c1nn2c(c1Br)NC(c1cccs1)CC2C(F)(F)F (stereo not given),2.24
14,Cc1c(C(C)(C)C)c(C=S)n2ccccc12,-0.503
15,O=C(CN(Cc1ccc(F)cc1)C(=O)c1ccco1)NCc1ccc(F)cc1,-1.36
16,O=c1cc(C(F)(F)F)oc2c1ccc1ccccc12,-0.211
17,O=C(/C=C/c1ccccn1)c1ccc(Br)cc1O,-0.442
18,O=C(N1CCN(c2ccccc2)CC1)C12CC3CC(CC(C3)C1)C2,-0.202
19,O=C(CCNC(=O)c1ccccc1Cl)NCC12CC3CC(CC(C3)C1)C2,-0.16
20,CCS(=O)(=O)N1CCN(C(=O)COc2ccc(-c3ccccc3)cc2)CC1,-0.0325
21,O=C(CCn1nc(-c2ccccc2)c2ccccc2c1=O)NCC1CCCO1 (stereo not given),-0.116
22,CCOC(=O)Nc1ccc2c(c1)Nc1ccccc1S2,-0.571
23,COC(=O)Nc1ccc(S(=O)(=O)Nc2ccccc2F)cc1,0.00713

row,Compound,z-score
1,NC(=S)N=Nc1c(O)n(Cc2ccccc2)c2ccccc12,0.17
2,N#CCSc1nc(Nc2ccc3c(c2)OCO3)c2ccccc2n1,-0.556
3,CCOC(=O)c1c(C)n(C)c2ccc(O)c(CN(C)C)c12,2
4,COC(=O)C1=C(C)N(CC(C)C)C(=O)/C1=C\c1cccs1,-0.236
5,Cc1cccc(NC(=S)NC(=O)CCc2ccccc2)c1C,0.747
6,CCc1ccc(C(=O)NC(=S)Nc2ccc3c(c2)OCCO3)cc1,0.946
7,O=c1c2c(nc3c(-c4ccccc4)c[nH]n13)CCCC2,3.66 (active)
8,Cc1ccc(OCC(O)Cn2c(=N)n(Cc3ccccc3)c3ccccc32)cc1 (stereo not given),4.01 (active)
9,COc1cc2c(cc1OC)C(COc1ccc3c(C)cc(=O)oc3c1)N(C(=O)c1ccco1)CC2 (stereo not given),0.044
10,CCc1nn(-c2cc(Cl)ccc2OC)c2c1C(=O)CCC2,-0.275
11,Fc1cccc2sc(Nc3nnc(-c4ccco4)o3)nc12,16 (active)
12,Cc1ccc(C(=O)N/N=C/C2=Cc3ccccc3OC2C)cc1 (stereo not given),3.08 (active)
13,N#C/C(=C/c1ccc(N2CCCC2)c([N+](=O)[O-])c1)c1nc2ccccc2[nH]1,0.0678
14,CN(C)/C=C1\C(=O)Nc2ccccc21,-0.00898
15,CC(C)(C)c1cc(NC(=O)COC(=O)c2ccc3c(=O)n4c(nc3c2)CCC4)n(-c2ccccc2)n1,-0.264
16,O=[N+]([O-])c1ccc(Cl)c(S(=O)(=O)N2CCCCCC2)c1,-0.0418
17,CCCCn1c(=N)n(CC(=O)c2ccco2)c2ccccc21,-0.268
18,CC(C)C(=O)Nc1nnc(CCc2nnc(NC(=O)C(C)C)s2)s1,0.549
19,O=C(Nc1nnc(C2CC2)o1)c1ccc(S(=O)(=O)N2CCCc3ccccc32)cc1,1.85
20,COc1ccc(NC(=O)C23CC4CC(C2)CC(n2cnc(Br)n2)(C4)C3)cc1Cl,-0.254
21,C=CCn1c(=S)[nH]c2sc3c(c2c1=O)CCC3,10.9 (active)
22,CCN(CC)CCCNC(=O)c1cc(-c2cccc(Cl)c2)on1,2.64
23,CC1CCCCN1CCNC(=O)c1ccc2c(=O)n(CCc3ccccc3)c(=O)[nH]c2c1 (stereo not given),0.188

row,Compound,z-score
1,CNC(=O)c1ccc(-n2nc(C)cc2-c2ccccc2)cc1,-0.167
2,O=C(Nc1cc(C(=O)N2CCCC2)ccc1N1CCCC1)c1ccccc1,-1.7
3,O=C(O)c1cc([N+](=O)[O-])ccc1N1CCCCC1,-0.123
4,COc1ccccc1OCc1ccc(C(=O)NN)cc1,-0.037
5,CCOC(=O)CN(C(=O)c1ccccc1)c1ccccc1C,-0.114
6,CCOc1ccc(C(=O)NC(=S)N(Cc2ccccc2)Cc2ccccc2)cc1,11.7 (active)
7,Cc1cc(N2CCC(C)CC2)n2nc(C)c(-c3ccccc3)c2n1,-0.28
8,CCOc1ccc(NC(=S)Nc2ccc(C)c([N+](=O)[O-])c2)cc1,0.652
9,C=CCNC(=O)NC(=S)c1ccccc1,3.72 (active)
10,COc1ccc(NC(=S)SC)cc1OC,3.35 (active)
11,CCOC(=O)CSc1cc(CSc2ccccc2)nc(-c2ccccc2)n1,4.85 (active)
12,C/C(=C\C(=O)c1ccc(Br)cc1)NCc1ccccc1,-0.0992
13,Cc1csc(SCC(=O)Nc2ncc(Cl)c(C)c2Cl)n1,0.185
14,CCCCOc1cccc(C(=O)NC(=S)Nc2cccc(C(F)(F)F)c2)c1,1.84
15,O=C(CCc1ccccc1)NNC(=O)c1ccc(NC(=O)c2ccccc2)cc1,0.0748
16,O=C(C1CCCCC1)N1CCCC(c2nc3c(nnn3Cc3ccccc3)c(=O)[nH]2)C1 (stereo not given),2.1
17,CCc1ccc(N2C(=O)C(Cl)=C(N3CCOCC3)C2=O)cc1,-0.428
18,CCNC(=S)NNC(=O)c1ccc(OC(F)F)cc1,-0.194
19,COc1ccc(OCC(=O)Nc2ccccc2O)cc1,-0.431
20,CN(C(=O)COC(=O)CNC(=O)c1sc2ccccc2c1Cl)c1ccccc1,-0.854
21,Cc1cccc(OCC(=O)Nc2sc3c(c2C#N)CCC3)c1,-0.312
22,CC1=NNC(=O)C1CCC(=O)N/N=C/C(Br)=C/c1ccccc1 (stereo not given),-0.0952
23,Cc1ccc(-n2[nH]c(C)c(/C=N/c3ccccn3)c2=O)cc1,6.24 (active)
